Data as given in PubChem BioAssay (EPA / NIEHS).
Calls of active or inactive are those of the source. Rule for the calls: active = hit-call score of the fitted dose curve at least 0.9, where 1 is the maximum; inactive = score below 0.9.

Legend:
[1] = APR_HepG2_CellCycleArrest_24hr: Apredica 24-hour HepG2 Assay for Cell Cycle Arrest (AID 2282905); conditions: imaging, actives raise or lower the signal;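 note: cell cycle arrest scored as ratio of 2N to 4N nuclear DNA content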
Outline: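 Compounds at 0.39–200 uM (0.5% DMSO) for 24 h, then fixed and Hoechst 33342 stained. Cell-cycle analysis of nuclear DNA content by high-content imaging, fitted bidirectionally versus DMSO.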

[2] = APR_HepG2_NuclearSize_24hr: Apredica 24-hour HepG2 Assay for Nuclear Size (AID 2282907); conditions: high-content imaging, actives raise or lower the signal
Outline: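 HepG2 cells exposed 24 h to compounds at 0.39–200 uM (0.5% DMSO), fixed, Hoechst 33342 stained and imaged at 20x; nuclear diameter measured by automated image analysis, fitted bidirectionally against DMSO controls.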

[3] = APR_HepG2_CellLoss_24hr: Apredica 24-hour HepG2 Assay for Cell Loss (AID 2282908); conditions: high-content imaging;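 for AC50: fit in both directions so a hit may be cell loss or gain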
Outline: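 HepG2 cells exposed 24 hr to 0.39–200 uM compound in duplicate at 0.5% v/v final DMSO. Cells fixed in 3.7% formaldehyde and Hoechst 33342-stained. Cell number came from nuclear imaging at 20x. Bidirectional fit versus DMSO.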

[4] = APR_HepG2_MicrotubuleCSK_24hr: Apredica 24-hour HepG2 Assay for Microtubule CSK Stabilty (AID 2282909); conditions: HepG2 microtubule cytoskeleton imaging, actives raise or lower the signal
Outline: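 HepG2 cells were treated 24 hr with compound at 0.39–200 uM in duplicate (0.5% DMSO final), then fixed and permeabilized. Alpha-tubulin immunofluorescence was imaged by high-content microscopy, with bidirectional fitting against DMSO and taxol as positive control.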

[5] = APR_HepG2_MitoticArrest_24hr: Apredica 24-hour HepG2 Assay for Mitotic Arrest (AID 2282910); conditions: high-content imaging, actives raise or lower the signal
Outline: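 HepG2 human liver cells were exposed to compounds at 0.39–200 uM (10 concentrations, duplicate) in 0.5% v/v DMSO for 24 hr, then fixed and immunostained for phospho-histone H3 with Hoechst 33342. Mitotic arrest came from HCS fluorescent imaging, fitted bidirectionally against DMSO.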

[6] = APR_HepG2_MitoMembPot_24hr: Apredica 24-hour HepG2 Assay for Mitochondrial Membrane Potential (AID 2282911); conditions: imaging, actives raise or lower the signal
Outline: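 HepG2 cells exposed 24 h to 0.39–200 uM compounds in duplicate, 0.5% v/v DMSO final. MitoTracker Red CMXRos 250 nM loaded 30 min before formaldehyde fixation; high-content imaging at 20x, bidirectional fit versus DMSO.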

[7] = APR_HepG2_MitoMass_24hr: Apredica 24-hour HepG2 Assay for Mitochondrial Mass (AID 2282912); conditions: high-content imaging, actives raise or lower the signal
Outline: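 HepG2 cells exposed 24 hr to 0.39–200 uM compound, 0.5% v/v DMSO, in duplicate. Stained before fixation with 250 nM MitoTracker Red CMXRos for 30 min, then imaged at 20x with Hoechst nuclei. Fitted in both directions against DMSO.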

[8] = APR_HepG2_p53Act_24hr: Apredica 24-hour HepG2 Assay for p53 Activation (AID 2282913); conditions: high-content imaging, actives raise or lower the signal;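 note: p53 protein immunofluorescence averaged per cell in HepG2 with Hoechst nuclei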
Outline: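 HepG2 cells exposed 24 h to compounds at 0.39–200 uM in duplicate, 0.5% v/v DMSO final; fixed, permeabilized, stained with anti-p53 antibody and Hoechst 33342; fluorescence imaging; bidirectional curve fit versus DMSO.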

[9] = APR_HepG2_CellCycleArrest_72hr: Apredica 72-hour HepG2 Assay for Cell Cycle Arrest (AID 2282914); conditions: high-content imaging, actives raise or lower the signal
Outline: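 HepG2 cells exposed 72 h in duplicate to 0.39–200 uM compound, 0.5% DMSO final. Formaldehyde-fixed, Hoechst 33342-stained nuclei imaged at 20x, six fields per well; DNA content per valid cell quantified by cell-cycle image analysis, bidirectional fit versus DMSO.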

[10] = APR_HepG2_CellLoss_72hr: Apredica 72-hour HepG2 Assay for Cell Loss (AID 2282915); conditions: high-content imaging
Outline: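 HepG2 cells were exposed for 72 hr to compounds at 0.39–200 uM (ten concentrations, duplicate) in 0.5% v/v final DMSO. Nuclei were stained with Hoechst 33342 after 3.7% formaldehyde fixation, imaged at 20x, and counted; fits bidirectional versus DMSO.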

[11] = APR_HepG2_P-H2AX_72hr: Apredica 72-hour HepG2 Assay for H2AX Phosphorylation (AID 2282916); conditions: imaging, actives raise or lower the signal;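 note: phospho-histone H2A.x immunostain intensity per cell marking DNA damage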
Outline: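 HepG2 cells treated 72 h at 0.39–200 uM, 0.5% DMSO final, duplicates. Formaldehyde-fixed, Triton-permeabilised, immunostained for phospho-H2A.x with Hoechst; fluorescence imaged at 20x, bidirectional fit versus DMSO.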

[12] = APR_HepG2_MitoMembPot_72hr: Apredica 72-hour HepG2 Assay for Mitochondrial Membrane Potential (AID 2282917); conditions: imaging, actives raise or lower the signal
Outline: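 HepG2 cells exposed 72 h to compounds at 0.39–200 uM (0.5% v/v DMSO, duplicates); MitoTracker Red CMXRos 250 nM loaded 30 min before 3.7% formaldehyde fixation, imaged by HCS fluorescence. Bidirectional fit versus DMSO.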

[13] = APR_HepG2_MitoticArrest_72hr: Apredica 72-hour HepG2 Assay for Mitotic Arrest (AID 2282918); conditions: high-content imaging, actives raise or lower the signal
Outline: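 HepG2 cells treated 72 h at 0.39–200 uM, 0.5% DMSO final; formaldehyde-fixed, stained with Hoechst 33342 and phospho-histone H3 antibody, imaged by high-content fluorescence; bidirectional fit versus DMSO.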

[14] = APR_HepG2_MicrotubuleCSK_72hr: Apredica 72-hour HepG2 Assay for Microtubule CSK Stabilty (AID 2282919); conditions: HepG2 microtubule cytoskeleton, high-content imaging, actives raise or lower the signal
Outline: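 HepG2 human liver cells were dosed for 72 h at ten concentrations from 0.39 to 200 uM in duplicate (0.5% v/v DMSO final). Fixed, permeabilized cells were immunostained for alpha-tubulin (Cy5) with a Hoechst counterstain and imaged at 20x.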

[15] = APR_HepG2_P-H2AX_24hr: Apredica 24-hour HepG2 Assay for H2AX Phosphorylation (AID 2282920); conditions: high-content imaging, actives raise or lower the signal
Outline: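 HepG2 cells dosed 24 h at 0.39–200 uM (10 points, duplicate, 0.5% DMSO final). Formaldehyde-fixed and permeabilized, then immunostained for phospho-H2A.x with Hoechst. Fluorescence quantified by high-content imaging, fitted bidirectionally versus DMSO.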

[16] = APR_HepG2_StressKinase_24hr: Apredica 24-hour HepG2 Assay for Stress Kinase (AID 2282922); conditions: HepG2 stress kinase (phospho-c-Jun) imaging, actives raise or lower the signal
Outline: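 HepG2 cells exposed 24 hr to compound at 0.39–200 uM (10 concentrations, duplicate), 0.5% v/v DMSO final. Fixed in 3.7% formaldehyde, permeabilized with Triton X-100, immunolabeled for phospho-c-Jun with Hoechst 33342; HCS fluorescence imaging, bidirectional fit versus DMSO.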

[17] = APR_HepG2_p53Act_72hr: Apredica 72-hour HepG2 Assay for p53 Activation (AID 2282923); conditions: high-content imaging, actives raise or lower the signal;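 note: average cellular p53 protein immunofluorescence intensity in HepG2 cells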
Outline: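 HepG2 cells exposed 72 h to 0.39–200 uM in 0.5% DMSO, duplicates. Fixed, permeabilized cells immunostained for p53 (Cy5) with Hoechst; imaged at 20x, fluorescence analyzed bidirectionally against DMSO.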

[18] = APR_HepG2_MitoMass_72hr: Apredica 72-hour HepG2 Assay for Mitochondrial Mass (AID 2282924); conditions: high-content imaging, actives raise or lower the signal;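 note: MitoTracker Red CMXRos stain intensity per cell imaged as mitochondrial mass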
Outline: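 HepG2 cells were exposed for 72 hr to compounds at 0.39–200 uM (ten concentrations, duplicate, 0.5% v/v DMSO final). Live cells were stained with 250 nM MitoTracker Red CMXRos for 30 min, then fixed in 3.7% formaldehyde and imaged by HCS fluorescence.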

[19] = APR_HepG2_NuclearSize_72hr: Apredica 72-hour HepG2 Assay for Nuclear Size (AID 2282925); conditions: high-content imaging, actives raise or lower the signal
Outline: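 HepG2 cells were exposed to compounds at ten concentrations from 0.39 to 200 uM (duplicate, 0.5% DMSO final) for 72 hr. After fixation in 3.7% formaldehyde, nuclei were stained with Hoechst 33342 (2 ug/mL) and imaged at 20x.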

[20] = APR_HepG2_StressKinase_72hr: Apredica 72-hour HepG2 Assay for Stress Kinase (AID 2282921); conditions: HepG2 stress kinase (phospho-c-Jun) imaging, actives raise or lower the signal
Outline: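 HepG2 cells treated 72 hr with 0.39–200 uM compound, 0.5% v/v DMSO, duplicate wells. After formaldehyde fixation and Triton permeabilization, stained with anti-phospho-c-Jun (1:500) and Cy3 secondary, imaged at 20x. Fitted in both directions against DMSO.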

Measured: AC50

C[C@](N)(Cc1ccc(O)c(O)c1)C(=O)O
inactive: [1] | [2] | [3] | [4] | [5] | [6] | [7] | [8] | [9] | [10] | [11] | [13] | [14] | [15] | [16] | [17] | [18] | [19]
active: [12] 58.4 µM

CNS(=O)(=O)c1cc(C(=O)N2CCC(CCN3C4CCC3CC(n3c(C)nc5ccccc53)C4)(c3cccc(F)c3)CC2)c(Cl)cc1F (configuration not stated)
active: [3] 62.9 µM | [4] 52 µM | [5] 40.9 µM | [7] 62.7 µM | [8] 72.7 µM | [9] 78.9 µM | [10] 24 µM | [11] 11.1 µM | [13] 10.3 µM | [14] 65.2 µM | [15] 52.9 µM | [16] 54.4 µM
inactive: [1] | [2] | [6] | [20] | [17] | [18] | [19]

CC1=CC(=O)CC(C)(C)C1
inactive: [1] | [2] | [3] | [4] | [5] | [6] | [7] | [8] | [9] | [10] | [11] | [12] | [13] | [14] | [15] | [16] | [17] | [18] | [19]

CC(C)=CCCC(C)=CC=O
inactive: [1] | [2] | [3] | [5] | [6] | [7] | [8] | [9] | [10] | [11] | [12] | [13] | [14] | [15] | [20] | [16] | [17] | [18] | [19]

Cc1ccc(N)cc1O
active: [6] 0.917 µM | [10] 10.5 µM | [12] 1.02 µM
inactive: [1] | [2] | [3] | [5] | [7] | [8] | [9] | [11] | [13] | [14] | [15] | [16] | [17] | [19]

Cc1c(-c2cccnc2)c2ccccc2n1CCCCC(=O)O
inactive: [1] | [2] | [3] | [4] | [5] | [6] | [7] | [8] | [9] | [10] | [13] | [14] | [15] | [16] | [17] | [18] | [19]

CCOC(=O)CC(CC(=O)OCC)(OC(C)=O)C(=O)OCC
inactive: [1] | [2] | [3] | [4] | [5] | [6] | [7] | [8] | [13] | [14] | [15] | [20] | [16] | [17] | [19]
active: [9] 82.1 µM | [10] 45.8 µM
